Experimental data: PubChem BioAssay (NCI)
Values joined by “and” are separate entries in the source; they are usually repeats but may differ in a detail not shown here. Identical values can stand only once. Compounds without any hit were thinned out: in the full panel of roughly 83,000, 20% have a hit.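 Plates (96-well) were seeded with cells, treated with compound at one concentration, and incubated for 48 hours before percent growth was determined.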 Active and inactive are the calls of the source. The calls were made as follows: active = growth percent below 10; inactive = the rest.

Key:
Test in all cases: NCI-60 one-dose screen, 48 h (100 = growth as untreated, 0 = no growth, -100 = all killed)
Conditions in all cases: 10 µM unless noted
[1] = tested on: SK-MEL-2 melanoma
[2] = tested on: EKVX NSCLC
[3] = tested on: SN12C renal
[4] = tested on: UO-31 renal
[5] = tested on: TK-10 renal
[6] = tested on: ACHN renal
[7] = tested on: CAKI-1 renal
[8] = tested on: A498 renal
[9] = tested on: CCRF-CEM leukemia
[10] = tested on: MOLT-4 leukemia

Structure (SMILES) | growth [1] | growth [2] | growth [3] | growth [4] | growth [5] | growth [6] | growth [7] | growth [8] | growth [9] | growth [10]
N#CSc1c[nH]c2ccc(/C=C/C(=O)/C=C(/C=C/c3ccc4[nH]cc(SC#N)c4c3)OB(F)F)cc12 | -30.3% (active) | -5.64% (active) | -38.1% (active) | -99.3% (active) | -0.38% (active) | -86.4% (active) | -71.5% (active) | 69.1% (inactive) | -27.7% (active) | -37.9% (active)
COc1ccc(CCNC(=O)COc2cc3c(Nc4ccc(F)c(Cl)c4)ncnc3cc2OC)cc1OC | 86.9% (inactive) | 78.2% (inactive) | 85.2% (inactive) | 46.8% (inactive) | 37.4% (inactive) | 49% (inactive) | 46.5% (inactive) | 55.6% (inactive) | 100% (inactive) | 93.4% (inactive)
Cc1ccc(S(=O)(=O)Nc2cc(Sc3ccccc3)c(O)c3ccccc23)cc1 | 81.8% (inactive) | 116% (inactive) | 64.2% (inactive) | 64% (inactive) | 111% (inactive) | 91.5% (inactive) | 73.1% (inactive) | 70% (inactive) | 12.7% (inactive) | -32.2% (active)
COc1ccc(/C=C/C(=O)c2cc3c(N)c(C(=O)Nc4ccccc4)sc3nc2C)cc1 | 53.1% (inactive) | 47% (inactive) | 12.5% (inactive) | 35.2% (inactive) | 36.9% (inactive) | 31.4% (inactive) | 23.1% (inactive) | 18.6% (inactive) | 16.3% (inactive) | 30.9% (inactive)
CN(C)CC1(C)Cc2ccsc2C1O (stereo not given) | 108% (inactive) and 110% (inactive) | 103% (inactive) and 92.3% (inactive) | 110% (inactive) and 111% (inactive) | 94.2% (inactive) and 87.3% (inactive) | 105% (inactive) and 94.1% (inactive) | 99.6% (inactive) and 106% (inactive) | 106% (inactive) and 103% (inactive) | 97.9% (inactive) and 95.5% (inactive) | 94.8% (inactive) | 99.9% (inactive) and 86.4% (inactive)
C=CCN1C=CC(=O)[C@H](O[Si](C)(C)C(C)(C)C)[C@@H]1/C=C/c1ccccc1 | -57% [100 µM] (active) | -48% [100 µM] (active) | -74% [100 µM] (active) | -73.4% [100 µM] (active) | -64.6% [100 µM] (active) | -73.1% [100 µM] (active) | -72.5% [100 µM] (active) | -88.8% [100 µM] (active) | -33.8% [100 µM] (active) | -30.4% [100 µM] (active)
COc1cc2ncnc(Nc3ccc(F)c(Cl)c3)c2cc1OCC(=O)N1CCCCC1 | 88.1% (inactive) | 63.5% (inactive) | 76.4% (inactive) | 43.5% (inactive) | 23.9% (inactive) | 32.2% (inactive) | 44.5% (inactive) | 43.5% (inactive) | 94.2% (inactive) | 73.8% (inactive)
Cc1ccc(NC(=O)N/C(N)=N/c2nc(=O)c3ccccc3s2)cc1 | 106% (inactive) | 93.7% (inactive) | 93.8% (inactive) | 90.4% (inactive) | 116% (inactive) | 102% (inactive) | 86.9% (inactive) | 63% (inactive) | -23% (active) | 99.8% (inactive)
[2H]C([2H])([2H])Oc1cccc(/C=C/C(=O)/C=C(/C=C/c2cccc(OC([2H])([2H])[2H])c2OC([2H])([2H])[2H])OB(F)F)c1OC([2H])([2H])[2H] | 116% (inactive) | 93.6% (inactive) | 74% (inactive) | 51.5% (inactive) | 99.9% (inactive) | 51.5% (inactive) | 58.1% (inactive) | 117% (inactive) | 4.12% (active) | 15.6% (inactive)
CCOc1nc(-c2ccccc2)cc2c(O)c(C(=O)N/N=C/c3ccc(N(C)C)cc3)[nH]c(=O)c12 | 78.8% (inactive) | 97.5% (inactive) | 103% (inactive) | 88.2% (inactive) | 126% (inactive) | 102% (inactive) | 108% (inactive) | 97.3% (inactive) | 98.1% (inactive) | 95.1% (inactive)
CN(Cc1ccccc1)c1nc(Cl)c(C2CC(c3ccc(F)cc3)=NN2C=O)s1 (stereo not given) | 116% (inactive) | 77.9% (inactive) | 103% (inactive) | 76.7% (inactive) | 96.2% (inactive) | 105% (inactive) | 83.8% (inactive) | 100% (inactive) | 95.6% (inactive) | 91.9% (inactive)
CC(=O)N1N=C(c2ccc(Nc3nc(Nc4ccc(F)cc4)nc(Nc4ccc(Cl)cc4)n3)cc2)CC1c1ccc(N(C)C)cc1 (stereo not given) | 30.8% (inactive) | 43.1% (inactive) | 66% (inactive) | 50.8% (inactive) | 50.5% (inactive) | 61.8% (inactive) | 35.3% (inactive) | 68.4% (inactive) | -27.6% (active) | 29.4% (inactive)
CCCCCCCCCCCCCCCC(=O)O[C@@H]1[C@@H](O)[C@@H](O)C([C@H](NC(=O)[C@@H]2C[C@@H](CCC)CN2C)[C@H](C)Cl)O[C@@H]1SC (stereo not given in full) | 112% (inactive) | 100% (inactive) | 104% (inactive) | 77.2% (inactive) | 115% (inactive) | 95.4% (inactive) | 96% (inactive) | 101% (inactive) | 101% (inactive) | 103% (inactive)
NC1=CC(=O)c2cccnc2C1=O | -46.6% (active) | -20.8% (active) | -85.2% (active) | -98.2% (active) | 94.3% (inactive) | 5.89% (active) | -69.4% (active) | 81.9% (inactive) | -24.3% (active) | -46.4% (active)
O/N=C(/c1ccccc1)c1ccc2c3c(cccc13)CC2 | 96.2% (inactive) and 92.7% (inactive) | 79.5% (inactive) | 93.1% (inactive) and 85.7% (inactive) | 73.4% (inactive) and 81.3% (inactive) | 113% (inactive) and 89.7% (inactive) | 101% (inactive) and 94.5% (inactive) | 71.5% (inactive) and 72.5% (inactive) | 78.3% (inactive) and 89.2% (inactive) | 75.3% (inactive) and 82.8% (inactive) | 74.7% (inactive) and 72.9% (inactive)
COCCn1cc(-c2csc(-c3cn(C)c4ccc(F)cc34)n2)c2cccnc21 | 72% (inactive) | 59% (inactive) | 74.5% (inactive) | 64.2% (inactive) | 81.5% (inactive) | 78% (inactive) | 84% (inactive) | 36.3% (inactive) | 56% (inactive) | 56.7% (inactive)
Cc1cccc(-c2nnc(SCC(=O)Nc3ncc(Cc4ccccc4)s3)n2N2C(=O)CSC2=S)c1 | 75.6% (inactive) | 73.4% (inactive) | 19.1% (inactive) | 72.3% (inactive) | 47.3% (inactive) | 43.8% (inactive) | 23.3% (inactive) | 64.8% (inactive) | 76.5% (inactive) | 87.5% (inactive)
O=C1/C(=C/c2ccc(-c3cccc(C(F)(F)F)c3)o2)SC(=S)N1CCc1ccc(O)cc1 | 56.4% (inactive) | 89% (inactive) | 75.1% (inactive) | 52.9% (inactive) | 94.1% (inactive) | 87.4% (inactive) | 53.8% (inactive) | 65.3% (inactive) | 14% (inactive) | 37% (inactive)
NS(=O)(=O)OCC1OC(n2cnc3cncnc32)C(O)C1O (stereo not given) | 30.5% [0.1 µM] (inactive) and 21.3% [0.1 µM] (inactive) | 69.5% [0.1 µM] (inactive) | -10.2% [0.1 µM] (active) and -29.3% [0.1 µM] (active) | -2.13% [0.1 µM] (active) and 19.4% [0.1 µM] (inactive) | 18.5% [0.1 µM] (inactive) and 13% [0.1 µM] (inactive) | 13.3% [0.1 µM] (inactive) and 14.6% [0.1 µM] (inactive) | -34.9% [0.1 µM] (active) and 8.16% [0.1 µM] (active) | -5.51% [0.1 µM] (active) and -5.14% [0.1 µM] (active) | 11.4% [0.1 µM] (inactive) and -1.11% [0.1 µM] (active) | 0.572% [0.1 µM] (active) and -5.43% [0.1 µM] (active)
C=C(CNCCO)[C@@H]1CC[C@]2(CO)CC[C@]3(C)[C@H](CC[C@@H]4[C@@]5(C)CCC(NCCc6ccc(O)cc6)C(C)(C)[C@@H]5CC[C@]43C)[C@@H]12 (stereo not given in full) | -84.1% (active) | -75.3% (active) | -73.7% (active) | -95.4% (active) | -89.4% (active) | -96.6% (active) | -85.8% (active) | -87.5% (active) | -28.5% (active) | -30.3% (active)
O=C(Cn1cc(CN2CCN(c3ccnc4cc(Cl)ccc34)CC2)nn1)Nc1cccc([N+](=O)[O-])c1 | 97.1% (inactive) | 94.4% (inactive) | 92.9% (inactive) | 63.4% (inactive) | 105% (inactive) | 87.7% (inactive) | 76.4% (inactive) | 90.7% (inactive) | 33.8% (inactive) | 80% (inactive)
N#Cc1ccccc1OCC(=O)Nc1nc2c(s1)COc1ccccc1-2 | 88.7% (inactive) | 86.7% (inactive) | 96.2% (inactive) | 72.4% (inactive) | 140% (inactive) | 102% (inactive) | 99.2% (inactive) | 130% (inactive) | 96% (inactive) | 77.5% (inactive)
COc1ccc(/C=N\Nc2nc(SCC(C)C)nc(-c3ccc(OC)cc3)c2C#N)cc1 | 87% (inactive) | 35.1% (inactive) | 2.1% (active) | -53.5% (active) | -54.7% (active) | -71.7% (active) | 9.54% (active) | -7.9% (active) | 38.6% (inactive) | 30.2% (inactive)
O=C1/C(=C/c2ccccc2)CN(C(=O)C(Cl)Cl)C/C1=C\c1ccccc1 | 38.4% (inactive) | 12.2% (inactive) | -40.7% (active) | -52.8% (active) | 59.5% (inactive) | -74.6% (active) | 4.64% (active) | 4.17% (active) | 8.2% (active) | 4.99% (active)
